Laboratory results from PubChem BioAssay (NCI).
About 83,000 compounds went through this panel and 20% of them were active in at least one assay; those are over-represented in the sample as a whole.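 96-well plates, one dose, 48 hours. Percent growth reported; active if below 10.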 Values without a mark were called inactive. Active and inactive are the calls of the source.

Assays:
Assay in all cases: NCI-60 one-dose screen, 48 h (100 = growth as untreated, 0 = no growth, -100 = all killed)
Settings in all cases: 10 µM
HCT-15 colon = system: HCT-15 colon
HT29 colon = system: HT29 colon
SNB-19 CNS = system: SNB-19 CNS
U251 CNS = system: U251 CNS
PC-3 prostate = system: PC-3 prostate
SK-MEL-5 melanoma = system: SK-MEL-5 melanoma
UACC-62 melanoma = system: UACC-62 melanoma
LOX IMVI melanoma = system: LOX IMVI melanoma
SK-MEL-28 melanoma = system: SK-MEL-28 melanoma
SK-MEL-2 melanoma = system: SK-MEL-2 melanoma
SN12C renal = system: SN12C renal
UO-31 renal = system: UO-31 renal
TK-10 renal = system: TK-10 renal
ACHN renal = system: ACHN renal
CAKI-1 renal = system: CAKI-1 renal
A498 renal = system: A498 renal
CCRF-CEM leukemia = system: CCRF-CEM leukemia
MOLT-4 leukemia = system: MOLT-4 leukemia
SNB-75 CNS = system: SNB-75 CNS
EKVX NSCLC = system: EKVX NSCLC

**Q.** `O=C(COc1ccc(-c2nc3ccccc3[nH]2)cc1)N=Nc1c(O)[nH]c2ccccc12` was tested. Which growth (HCT-15 colon) did it give?
**A.** 105%

**Q.** What about the growth (HT29 colon) of the same compound?
**A.** 100%

**Q.** What about the growth (SNB-19 CNS) of the same compound?
**A.** 93.4%

**Q.** And the growth (U251 CNS)?
**A.** 55.9%

**Q.** And the growth (PC-3 prostate)?
**A.** 86.5%

**Q.** And the growth (SK-MEL-5 melanoma)?
**A.** 102%

**Q.** What about the growth (UACC-62 melanoma) of the same compound?
**A.** 96.2%

**Q.** And the growth (LOX IMVI melanoma)?
**A.** 100%

**Q.** And the growth (SK-MEL-28 melanoma)?
**A.** 99.7%

**Q.** And the growth (SK-MEL-2 melanoma)?
**A.** 113%

**Q.** And the growth (SN12C renal)?
**A.** 91.7%

**Q.** And the growth (UO-31 renal)?
**A.** 93.4%

**Q.** What about the growth (TK-10 renal) of the same compound?
**A.** 128%

**Q.** And the growth (ACHN renal)?
**A.** 98.7%

**Q.** And the growth (CAKI-1 renal)?
**A.** 99.2%

**Q.** And the growth (A498 renal)?
**A.** 86.4%

**Q.** What about the growth (CCRF-CEM leukemia) of the same compound?
**A.** 4.95% (active)

**Q.** What about the growth (MOLT-4 leukemia) of the same compound?
**A.** 91.8%

**Q.** Which results are given for `CCCc1c(CC)c(=N)c2ccccc2n1C`?
**A.** growth (HCT-15 colon): 10.7%; growth (HT29 colon): 4.71% (active); growth (SNB-19 CNS): 95.1%; growth (U251 CNS): 43.2%; growth (PC-3 prostate): 67.4%; growth (SK-MEL-5 melanoma): 19.2%; growth (UACC-62 melanoma): -3.76% (active); growth (LOX IMVI melanoma): 1.08% (active); growth (SK-MEL-2 melanoma): 37.3%; growth (SN12C renal): 72.5%; growth (UO-31 renal): 38.3%; growth (TK-10 renal): 74.4%; growth (ACHN renal): 65.8%; growth (CAKI-1 renal): 39.8%; growth (A498 renal): 42.4%; growth (CCRF-CEM leukemia): 9.26% (active); growth (MOLT-4 leukemia): 0.122% (active)

**Q.** Which growth (HCT-15 colon) does the source give for `COC(=O)[C@]12CC[C@@H](C)[C@H](C)[C@@H]1C1=CC[C@@H]3[C@@]4(C)C/C(=N\O)[C@H](O)[C@@]5(C)COC(=C45)C[C@@]3(C)[C@]1(C)CC2` here?
**A.** -92.7% (active)

**Q.** What about the growth (HT29 colon) of the same compound?
**A.** -92.9% (active)

**Q.** What about the growth (SNB-19 CNS) of the same compound?
**A.** -66.2% (active)

**Q.** What about the growth (U251 CNS) of the same compound?
**A.** -96.4% (active)

**Q.** And the growth (PC-3 prostate)?
**A.** -81.5% (active)

**Q.** What about the growth (SK-MEL-5 melanoma) of the same compound?
**A.** -97.7% (active)

**Q.** And the growth (UACC-62 melanoma)?
**A.** -57.6% (active)

**Q.** What about the growth (LOX IMVI melanoma) of the same compound?
**A.** -71.6% (active)

**Q.** And the growth (SK-MEL-28 melanoma)?
**A.** -60.3% (active)

**Q.** And the growth (SK-MEL-2 melanoma)?
**A.** -91.3% (active)

**Q.** And the growth (UO-31 renal)?
**A.** -85.6% (active)

**Q.** What about the growth (TK-10 renal) of the same compound?
**A.** -91.2% (active)

**Q.** What about the growth (ACHN renal) of the same compound?
**A.** -80.9% (active)

**Q.** What about the growth (CAKI-1 renal) of the same compound?
**A.** -80.7% (active)

**Q.** And the growth (A498 renal)?
**A.** -88.8% (active)

**Q.** And the growth (CCRF-CEM leukemia)?
**A.** -49% (active)

**Q.** And the growth (MOLT-4 leukemia)?
**A.** -62.9% (active)

**Q.** Which growth (HCT-15 colon) does the source give for `COc1ccc(COC(=O)CC(C)C)cc1` here?
**A.** 105%

**Q.** And the growth (SNB-75 CNS)?
**A.** 91.9%

**Q.** What about the growth (SNB-19 CNS) of the same compound?
**A.** 103%

**Q.** And the growth (U251 CNS)?
**A.** 92.7%

**Q.** What about the growth (PC-3 prostate) of the same compound?
**A.** 94.4%

**Q.** And the growth (SK-MEL-5 melanoma)?
**A.** 93.4%

**Q.** What about the growth (UACC-62 melanoma) of the same compound?
**A.** 99.3%

**Q.** And the growth (LOX IMVI melanoma)?
**A.** 97.1%

**Q.** What about the growth (SK-MEL-2 melanoma) of the same compound?
**A.** 101%

**Q.** What about the growth (EKVX NSCLC) of the same compound?
**A.** 101%

**Q.** And the growth (UO-31 renal)?
**A.** 93.5%

**Q.** And the growth (TK-10 renal)?
**A.** 90.6%

**Q.** What about the growth (ACHN renal) of the same compound?
**A.** 105%

**Q.** What about the growth (CAKI-1 renal) of the same compound?
**A.** 98.7%

**Q.** What about the growth (A498 renal) of the same compound?
**A.** 117%

**Q.** And the growth (CCRF-CEM leukemia)?
**A.** 102%

**Q.** And the growth (MOLT-4 leukemia)?
**A.** 98.8%

**Q.** What does the source list for `COc1ccc(-n2nnc3c(sc4ccccc43)c2=O)cc1`?
**A.** growth (HCT-15 colon): 102%; growth (SNB-75 CNS): -9.25% (active); growth (SNB-19 CNS): 33.7%; growth (U251 CNS): 18.9%; growth (PC-3 prostate): 73%; growth (SK-MEL-5 melanoma): 74.5%; growth (UACC-62 melanoma): 93.9%; growth (LOX IMVI melanoma): 74.4%; growth (SK-MEL-28 melanoma): 82.8%; growth (SK-MEL-2 melanoma): 77.1%; growth (SN12C renal): 61.9%; growth (UO-31 renal): 1.83% (active); growth (TK-10 renal): 8.22% (active); growth (ACHN renal): -22.3% (active); growth (CAKI-1 renal): 36.6%; growth (A498 renal): -2.38% (active); growth (CCRF-CEM leukemia): 89.9%; growth (MOLT-4 leukemia): 99.5%

**Q.** Which results are given for `CCCCN(CCCC)c1ccc(C(=NC(C)CCCN(CC)CC)c2ccc(N(C)C)cc2)cc1` (configuration not stated)?
**A.** growth (HCT-15 colon): -79.8% (active); growth (SNB-75 CNS): -34% (active); growth (SNB-19 CNS): -23% (active); growth (U251 CNS): -79.9% (active); growth (PC-3 prostate): -42.4% (active); growth (SK-MEL-5 melanoma): -99.6% (active); growth (UACC-62 melanoma): -73.5% (active); growth (LOX IMVI melanoma): -96.7% (active); growth (SK-MEL-28 melanoma): -72.1% (active); growth (SK-MEL-2 melanoma): -78.9% (active); growth (EKVX NSCLC): -30.4% (active); growth (UO-31 renal): -87.8% (active); growth (ACHN renal): -41.3% (active); growth (CAKI-1 renal): -5.33% (active); growth (A498 renal): -12.4% (active); growth (CCRF-CEM leukemia): 7.26% (active); growth (MOLT-4 leukemia): -6.33% (active)

**Q.** What does the source list for `CCN(Cc1ccccc1)C1CCN(Cc2cc(Br)ccc2O)CC1`?
**A.** growth (HCT-15 colon): 50.1%; growth (SNB-75 CNS): 49.2%; growth (SNB-19 CNS): 65.7%; growth (U251 CNS): 43.9%; growth (PC-3 prostate): 45.7%; growth (SK-MEL-5 melanoma): 32.1%; growth (UACC-62 melanoma): 51.7%; growth (LOX IMVI melanoma): 54.9%; growth (SK-MEL-28 melanoma): 76.1%; growth (SK-MEL-2 melanoma): 69.7%; growth (SN12C renal): 44.8%; growth (UO-31 renal): 23.5%; growth (TK-10 renal): 52.1%; growth (ACHN renal): 45.1%; growth (CAKI-1 renal): 44.7%; growth (A498 renal): 66.2%; growth (CCRF-CEM leukemia): 43.5%; growth (MOLT-4 leukemia): 61.2%

**Q.** What does the source list for `Cc1cccc2c(Nc3ccc(NS(C)(=O)=O)cc3)c3ccc([N+](=O)[O-])cc3nc12`?
**A.** growth (HCT-15 colon): 6.83% (active); growth (SNB-19 CNS): 25.7%; growth (U251 CNS): 3.4% (active); growth (PC-3 prostate): 18%; growth (SK-MEL-5 melanoma): -19.4% (active); growth (UACC-62 melanoma): 1.92% (active); growth (LOX IMVI melanoma): -43.5% (active); growth (SK-MEL-28 melanoma): -5.65% (active); growth (SK-MEL-2 melanoma): -19.1% (active); growth (SN12C renal): 7.61% (active); growth (UO-31 renal): 10.5%; growth (TK-10 renal): 20.7%; growth (ACHN renal): -11.4% (active); growth (CAKI-1 renal): 6.69% (active); growth (A498 renal): -11.2% (active); growth (CCRF-CEM leukemia): -9.83% (active); growth (MOLT-4 leukemia): -5.36% (active)

**Q.** Which growth (HCT-15 colon) does the source give for `Cc1ccc(C2C=C(c3ccc(Cl)cc3)N=C3SC=CN32)c(Br)c1` (configuration not stated) here?
**A.** 75.1%

**Q.** What about the growth (SNB-75 CNS) of the same compound?
**A.** 75.5%

**Q.** What about the growth (SNB-19 CNS) of the same compound?
**A.** 74.2%

**Q.** And the growth (U251 CNS)?
**A.** 60.3%

**Q.** And the growth (PC-3 prostate)?
**A.** 65.5%

**Q.** And the growth (SK-MEL-5 melanoma)?
**A.** 84.8%

**Q.** What about the growth (UACC-62 melanoma) of the same compound?
**A.** 83.3%

**Q.** And the growth (LOX IMVI melanoma)?
**A.** 55.9%

**Q.** What about the growth (SK-MEL-28 melanoma) of the same compound?
**A.** 105%

**Q.** And the growth (SK-MEL-2 melanoma)?
**A.** 105%

**Q.** What about the growth (SN12C renal) of the same compound?
**A.** 94%

**Q.** And the growth (UO-31 renal)?
**A.** 57.8%

**Q.** And the growth (TK-10 renal)?
**A.** 125%

**Q.** And the growth (ACHN renal)?
**A.** 91.8%

**Q.** And the growth (CAKI-1 renal)?
**A.** 65.1%

**Q.** What about the growth (A498 renal) of the same compound?
**A.** 87%

**Q.** What about the growth (CCRF-CEM leukemia) of the same compound?
**A.** 55.7%

**Q.** And the growth (MOLT-4 leukemia)?
**A.** 64.9%
